Data: PubChem BioAssay AID1053125 (Broad Institute, 2014)
Entries with a potency or affinity are not part of this list. Active and inactive are the calls of the source.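 The calls were made as follows: active = viability loss whose fitted half-maximal concentration is at most twice the top valid tested dose; inconclusive = flat curve with 30 to 70% loss, or poor fit; inactive = the rest.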

Experiment: HepG2 cell cytotoxicity, dose response, cytotoxicity control, ATP luminescence, cherry-pick, set 6 (AID 1053125);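 also: negative values mean loss of viability signal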
Conditions: HepG2 viability, ATP luminescence (CellTiter-Glo), 72 h; series mostly up to 26 µM

Row | SMILES | outcome
1 | Cc1ccc(S(=O)(=O)Nc2ccc(Nc3ccccc3)cc2)cc1 | inactive
2 | N#C/C(=C\c1ccco1)C(=O)Nc1cccc2ncccc12 | inactive
3 | CCOc1ccc(C2C(C#N)=C(N)Oc3cc(O)ccc32)cc1OCC (configuration not stated) | inactive
4 | N#Cc1c(NCCCO)nc(NCc2ccccc2)c2c1CCN(Cc1ccccc1)C2 | inactive
5 | CC1=C(C(=O)N2CCN(c3cc(C)ccc3C)CC2)C2(CCCCC2)OC1=O | inactive
6 | CCOC(=O)c1c(C)n(C)c2ccc(OCC(O)CN3CCC(C)CC3)cc12 (configuration not stated) | inactive
7 | CCOC(=O)c1cc(-c2ccccc2)sc1NC(=O)CSc1nnc(N)s1 | inactive
8 | O=C(O)c1cccc(Nc2nc(-c3cc4ccccc4oc3=O)cs2)c1 | inactive
9 | CCCN1CCN(C(=O)c2ccc(CS(=O)c3ccc(Br)cc3)o2)CC1 (configuration not stated) | inactive
10 | CSc1ccc(Cn2c(C)c(C(=O)NCCC#N)sc2=O)cc1 | inactive
11 | Cc1c2c(n3c(nc4ccccc43)c1C#N)N(CCN1CCOCC1)CC2 | inactive
12 | C[C@H](NC(=O)c1nc[nH]c1C(=O)N[C@@H](Cc1ccccc1)C(=O)OC(C)(C)C)C(=O)OCc1ccccc1 | inactive
13 | Cc1ccc(S(=O)(=O)c2cc3c(=O)n4ccccc4nc3n(C)c2=N)cc1 | inactive
14 | CCOc1ccc(S(=O)(=O)Nc2ccc(C(=O)N(CC)CC(=O)NCc3cccs3)cc2)cc1 | inactive
15 | COc1ccc(S(=O)(=O)N2CCCC2CNC(=O)C(=O)NC2CCCC2)cc1 (configuration not stated) | inactive
16 | NC(=O)c1cc([N+](=O)[O-])ccc1NCc1cccnc1 | inactive
17 | O=C1CCc2cc(S(=O)(=O)NC(Cc3ccccc3)C(=O)NCCC3=CCCCC3)ccc2N1 (configuration not stated) | inactive
